Test results from ChEMBL document CHEMBL1961873, “Compounds: GSK PKIS; Assays: Nanosyn kinase panel” (2012).

How the values were obtained:
[1] = target: T1, Aurora kinase A (Homo sapiens) (UniProt O14965); conditions: at 1 µM;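 also: values are mean percent inhibition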
T1 sequence (whole entry): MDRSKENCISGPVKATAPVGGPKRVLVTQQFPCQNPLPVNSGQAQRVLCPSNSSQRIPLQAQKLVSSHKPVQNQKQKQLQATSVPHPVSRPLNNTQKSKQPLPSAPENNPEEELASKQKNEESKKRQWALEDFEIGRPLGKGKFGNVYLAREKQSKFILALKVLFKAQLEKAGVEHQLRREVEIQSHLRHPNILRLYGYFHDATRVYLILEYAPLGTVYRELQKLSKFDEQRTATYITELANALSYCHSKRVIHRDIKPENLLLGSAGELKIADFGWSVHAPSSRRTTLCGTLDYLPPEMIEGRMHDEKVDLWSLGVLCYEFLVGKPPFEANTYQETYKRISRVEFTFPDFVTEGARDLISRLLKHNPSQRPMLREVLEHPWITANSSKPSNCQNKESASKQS

[2] = target: Aurora kinase B (Homo sapiens) (UniProt Q96GD4); conditions: at 0.1 µM
[3] = target: Aurora kinase B (Homo sapiens) (UniProt Q96GD4); conditions: at 1 µM
[4] = target: T2, Aurora kinase C (Homo sapiens) (UniProt Q9UQB9); conditions: at 0.1 µM
T2 sequence (whole entry): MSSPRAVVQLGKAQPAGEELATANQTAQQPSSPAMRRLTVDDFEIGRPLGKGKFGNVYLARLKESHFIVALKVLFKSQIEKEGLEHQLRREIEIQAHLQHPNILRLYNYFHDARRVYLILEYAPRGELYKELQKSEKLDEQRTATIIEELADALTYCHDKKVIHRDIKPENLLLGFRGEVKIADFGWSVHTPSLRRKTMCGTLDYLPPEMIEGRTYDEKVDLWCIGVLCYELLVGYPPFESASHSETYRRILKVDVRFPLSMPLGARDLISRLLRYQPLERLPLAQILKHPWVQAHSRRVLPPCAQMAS

[5] = target: T2, Aurora kinase C (Homo sapiens); conditions: at 1 µM
[6] = target: Serine/threonine-protein kinase 10 (Homo sapiens) (UniProt O94804); conditions: at 0.1 µM
[7] = target: Serine/threonine-protein kinase 10 (Homo sapiens) (UniProt O94804); conditions: at 1 µM
[8] = target: T3, Mitogen-activated protein kinase kinase kinase kinase 2 (Homo sapiens) (UniProt Q12851); conditions: at 0.1 µM
T3 sequence (whole entry): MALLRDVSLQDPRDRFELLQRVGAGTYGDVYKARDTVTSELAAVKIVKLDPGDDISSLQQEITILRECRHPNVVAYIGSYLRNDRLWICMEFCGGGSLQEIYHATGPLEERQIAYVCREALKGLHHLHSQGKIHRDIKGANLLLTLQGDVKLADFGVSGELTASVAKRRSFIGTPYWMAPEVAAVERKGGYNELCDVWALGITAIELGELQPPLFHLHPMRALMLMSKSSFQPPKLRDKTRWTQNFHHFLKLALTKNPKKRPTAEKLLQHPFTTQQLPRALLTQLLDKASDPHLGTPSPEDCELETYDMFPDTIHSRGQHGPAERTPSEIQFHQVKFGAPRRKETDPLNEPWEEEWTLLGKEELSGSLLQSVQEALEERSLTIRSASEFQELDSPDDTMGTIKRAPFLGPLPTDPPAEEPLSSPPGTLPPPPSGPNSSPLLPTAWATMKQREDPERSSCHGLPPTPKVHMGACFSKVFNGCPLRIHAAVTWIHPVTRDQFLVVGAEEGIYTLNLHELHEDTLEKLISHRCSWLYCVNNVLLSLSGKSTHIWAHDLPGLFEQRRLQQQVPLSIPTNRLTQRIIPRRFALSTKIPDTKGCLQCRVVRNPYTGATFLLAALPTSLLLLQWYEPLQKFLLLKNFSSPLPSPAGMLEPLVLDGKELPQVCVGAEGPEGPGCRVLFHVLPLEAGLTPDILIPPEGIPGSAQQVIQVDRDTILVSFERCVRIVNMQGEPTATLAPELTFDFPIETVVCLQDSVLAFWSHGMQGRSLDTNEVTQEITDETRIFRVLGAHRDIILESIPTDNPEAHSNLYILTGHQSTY

[9] = target: T3, Mitogen-activated protein kinase kinase kinase kinase 2 (Homo sapiens); conditions: at 1 µM
[10] = target: Mitogen-activated protein kinase kinase kinase kinase 4 (Homo sapiens) (UniProt O95819); conditions: at 0.1 µM
Chain of Mitogen-activated protein kinase kinase kinase kinase 4 (Homo sapiens) (O95819 2-1239 limits assumed): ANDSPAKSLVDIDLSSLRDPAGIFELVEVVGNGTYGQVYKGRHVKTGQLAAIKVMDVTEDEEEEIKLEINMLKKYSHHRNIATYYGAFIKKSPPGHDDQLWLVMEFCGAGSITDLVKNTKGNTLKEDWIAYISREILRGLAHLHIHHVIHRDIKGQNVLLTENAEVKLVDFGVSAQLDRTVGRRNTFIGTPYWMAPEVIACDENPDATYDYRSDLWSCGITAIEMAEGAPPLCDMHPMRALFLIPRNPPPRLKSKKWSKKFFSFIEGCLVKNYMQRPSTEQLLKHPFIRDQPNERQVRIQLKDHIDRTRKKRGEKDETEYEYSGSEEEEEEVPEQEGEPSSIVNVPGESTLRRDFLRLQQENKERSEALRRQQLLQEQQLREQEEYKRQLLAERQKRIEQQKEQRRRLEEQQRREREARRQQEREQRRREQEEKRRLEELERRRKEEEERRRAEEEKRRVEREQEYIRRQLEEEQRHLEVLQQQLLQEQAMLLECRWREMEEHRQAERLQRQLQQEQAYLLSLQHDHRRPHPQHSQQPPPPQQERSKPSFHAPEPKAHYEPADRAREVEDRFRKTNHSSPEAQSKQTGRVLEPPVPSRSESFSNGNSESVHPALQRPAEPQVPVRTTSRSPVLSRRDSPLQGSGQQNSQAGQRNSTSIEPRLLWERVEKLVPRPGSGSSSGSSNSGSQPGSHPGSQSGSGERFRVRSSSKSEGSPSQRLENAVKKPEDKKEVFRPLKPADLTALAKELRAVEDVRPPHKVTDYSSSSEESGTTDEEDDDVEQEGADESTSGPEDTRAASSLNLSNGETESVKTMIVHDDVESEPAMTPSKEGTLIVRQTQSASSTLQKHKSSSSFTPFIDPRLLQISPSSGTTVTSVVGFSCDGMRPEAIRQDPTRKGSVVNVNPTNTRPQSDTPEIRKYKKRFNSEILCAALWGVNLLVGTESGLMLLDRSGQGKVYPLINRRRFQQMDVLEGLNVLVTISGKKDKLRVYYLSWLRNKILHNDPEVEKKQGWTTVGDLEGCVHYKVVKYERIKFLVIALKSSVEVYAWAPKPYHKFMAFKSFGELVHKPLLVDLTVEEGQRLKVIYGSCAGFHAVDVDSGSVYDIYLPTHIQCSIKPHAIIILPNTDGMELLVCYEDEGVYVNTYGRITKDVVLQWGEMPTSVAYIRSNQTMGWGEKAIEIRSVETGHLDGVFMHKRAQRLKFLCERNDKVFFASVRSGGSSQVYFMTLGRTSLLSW

Chain of Aurora kinase B (Homo sapiens) (Q96GD4 whole entry): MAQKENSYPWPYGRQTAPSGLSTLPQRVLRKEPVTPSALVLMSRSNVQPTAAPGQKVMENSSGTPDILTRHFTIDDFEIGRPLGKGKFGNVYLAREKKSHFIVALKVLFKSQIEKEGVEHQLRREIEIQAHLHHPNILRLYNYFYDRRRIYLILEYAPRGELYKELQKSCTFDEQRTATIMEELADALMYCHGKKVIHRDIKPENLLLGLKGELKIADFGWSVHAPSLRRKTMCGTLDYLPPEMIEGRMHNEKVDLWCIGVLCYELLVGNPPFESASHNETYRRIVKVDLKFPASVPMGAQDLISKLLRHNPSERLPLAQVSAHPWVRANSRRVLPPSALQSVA
Chain of Serine/threonine-protein kinase 10 (Homo sapiens) (O94804 whole entry, looked up): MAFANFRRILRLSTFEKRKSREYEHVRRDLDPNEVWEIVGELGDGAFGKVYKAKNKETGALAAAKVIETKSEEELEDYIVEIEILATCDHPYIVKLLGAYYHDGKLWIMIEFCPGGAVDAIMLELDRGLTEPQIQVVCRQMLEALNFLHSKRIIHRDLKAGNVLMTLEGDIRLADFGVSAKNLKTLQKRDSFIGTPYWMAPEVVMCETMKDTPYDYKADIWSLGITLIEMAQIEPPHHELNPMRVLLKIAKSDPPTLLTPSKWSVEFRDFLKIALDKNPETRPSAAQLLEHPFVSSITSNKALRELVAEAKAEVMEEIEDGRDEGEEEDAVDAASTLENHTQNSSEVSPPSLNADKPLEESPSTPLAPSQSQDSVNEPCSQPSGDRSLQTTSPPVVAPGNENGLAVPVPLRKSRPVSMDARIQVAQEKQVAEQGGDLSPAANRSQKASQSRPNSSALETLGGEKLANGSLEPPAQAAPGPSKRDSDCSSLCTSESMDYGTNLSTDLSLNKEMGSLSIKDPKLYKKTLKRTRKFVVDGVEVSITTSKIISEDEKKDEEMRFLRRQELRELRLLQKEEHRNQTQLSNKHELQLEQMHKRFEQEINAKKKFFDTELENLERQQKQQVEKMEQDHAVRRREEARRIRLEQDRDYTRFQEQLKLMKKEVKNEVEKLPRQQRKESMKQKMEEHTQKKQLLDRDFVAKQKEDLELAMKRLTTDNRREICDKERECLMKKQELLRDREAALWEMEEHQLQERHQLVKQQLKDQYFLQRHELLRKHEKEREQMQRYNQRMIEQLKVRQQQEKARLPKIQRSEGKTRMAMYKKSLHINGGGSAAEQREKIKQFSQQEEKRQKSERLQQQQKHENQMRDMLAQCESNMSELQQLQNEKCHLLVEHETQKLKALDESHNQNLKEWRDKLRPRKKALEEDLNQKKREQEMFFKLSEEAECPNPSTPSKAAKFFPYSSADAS

Compound	inhibition [1] [%]	inhibition [2] [%]	inhibition [3] [%]	inhibition [4] [%]	inhibition [5] [%]	inhibition [6] [%]	inhibition [7] [%]	inhibition [8] [%]	inhibition [9] [%]	inhibition [10] [%]
CCn1c(-c2nonc2N)nc2ccc(F)cc21	4.08	1.24	7.81	1.48	-2.72	9.56	13.5	1.16	2.01	4.2
CC(C)c1ccc(Nc2nccc(-c3cnn4ncccc34)n2)cc1	65.8	7.65	43.1	5.11	74.6	3.13	8.29	1.97	23.4	4.8
COc1cc(/C=N/Nc2ncnc3c2cnn3C(C)C)ccc1O	37.7	3.34	15.5	1.77	13.8	3	21.7	2.5	9.5	7.32
NS(=O)(=O)c1cccc(Nc2cc(-c3ccc(F)cc3)n[nH]2)c1	8.81	3.89	3.74	0.7	0.46	4.31	16.5	1.41	4.93	16.9
COc1ccc2ncnc(Nc3ccc(OCc4ccccc4)cc3)c2c1	8.54	2.34	22	1.84	10.5	4.51	9.23	0.8	1.74	3.79
Cc1ccc2c(c1)/C(=N/Nc1ccc(S(N)(=O)=O)cc1)C(=O)N2	27.8	1.05	7.36	1.16	23.6	0.32	3.53	1.01	4.98	27.3
NC(=O)c1cccc(Nc2nccc(Nc3cccc(F)c3)n2)c1	65.5	12.6	49.3	25.6	85.2	-0.14	12.3	0.98	14.1	8.77
Nc1ccc(C#Cc2cncnc2Nc2ccc(OCc3cccc(F)c3)c(Cl)c2)cc1	0.03	3.38	1.27	0.25	2.24	5.13	6.55	0.2	1.98	2.07
Cc1ccc2c(-c3ccnc(Nc4cccc(C(F)(F)F)c4)n3)c(-c3ccccc3)nn2n1	6.06	5.03	7.6	3.89	9.67	8.49	11.5	-0.05	9.38	7.07
[O-][S+]1CCN(Cc2ccc(-c3ccc4ncnc(Nc5ccc(OCc6ccccc6)c(Cl)c5)c4c3)o2)CC1	2.75	3.28	5.05	-0.09	1.6	3.93	12.3	-0.35	1.53	0.26
CS(=O)(=O)CCNCc1nc(-c2ccc3ncnc(Nc4ccc(OCc5cccc(C(F)(F)F)c5)cc4)c3c2)cs1	2.26	4.85	6.3	5.42	5.59	6.68	10	-0.19	3.96	1.73
COC(=O)Nc1nc2cc(Oc3ccc(NC(=O)Nc4cccc(Br)c4)cc3)ccc2[nH]1	7.48	8.64	21	11.4	42.5	20.5	34.2	3.41	10.2	3.09
N#Cc1c(NC(=O)c2ccccc2F)sc2c1CCCC2	-2.59	-1.47	0.26	-2	0.91	-0.59	4.2	1.34	2.61	-1.47
CCOc1nccc2c1nc(-c1nonc1N)n2CC	8.92	5.61	8.46	2.28	-5.69	11.5	19.9	5.01	10.6	3.98
COC(=O)c1ccc2c(c1)C(=Cc1cc(Br)c(O)c(Br)c1)C(=O)N2	80.4	2.96	8.43	-0.01	15.2	6.1	10.6	1.53	4.06	45.5
COc1cc(Nc2nccc(-c3cnn4ncccc34)n2)cc(OC)c1	94.2	20.5	71		94.4	5.8	27.3	28.5	72.7	26.1
Cc1ccc(O)cc1Nc1ccnc2ccc(S(C)(=O)=O)cc12	6.17	2.16	5.99	0.93	-0.69	8.9	36.7	5.18	31	8.02

Compound	inhibition [1] [%]	inhibition [2] [%]	inhibition [3] [%]	inhibition [4] [%]	inhibition [5] [%]	inhibition [6] [%]	inhibition [7] [%]	inhibition [8] [%]	inhibition [9] [%]	inhibition [10] [%]
COc1cc2ncnc(Nc3ccc(C)c(O)c3)c2cc1OC	7.23	4.5	8.54	1.17	4.32	21.1	70.1	2.26	5.63	7.16
Nc1nccc(-c2c(-c3ccc(F)cc3)ncn2CCCN2CCOCC2)n1	8.99	2.68	4.99	0.25	-2.92	3.38	7.74	2.02	-0.39	3.81
CN(C)CCCn1c(-c2nonc2N)nc2cnccc21	6.09	3.93	4.46	0.95	6.01	3.09	6.11	2.05	4.37	5.05
Cc1cc(Cl)cc2c1NC(=O)C2=NNc1ccc(S(N)(=O)=O)cc1	4.36	4.55	6.64	2.52	-3.99	1.5	7.34	1	0.54	12.7
CCS(=O)(=O)c1ccc(OC)c(Nc2nccc(N(C)c3ccc4c(C)n[nH]c4c3)n2)c1	6.77	3.25	7.33	6.61	28.2	43.4	83	0.17	12.7	4.51
Oc1cccc(-c2nc(-c3ccccc3)[nH]c2-c2ccncc2)c1	4.61	3.38	8.4	2.05	-2.07	4.37	16.6	0.57	4.27	4.05
C[C@@H](Oc1cc(-n2cnc3ccc(OC[C@@H](O)CO)cc32)sc1C(N)=O)c1ccccc1Cl	2.13	0.7	1.36	-1.38	-2.42	48.1	85.7	3.67	16.4	-0.19
CC(C)c1ccc2c(c1)NC(=O)/C2=N/Nc1ccc(S(N)(=O)=O)cc1	8.05	1.3	7	-4.39	6.7	-0.47	2.14	2.41	2.01	12.8
CN(C)C(=O)O[C@@H]1CN[C@@H](C#Cc2cc3ncnc(Nc4ccc(OCc5cccc(F)c5)c(Cl)c4)c3s2)C1	8.44	2.09	5.86	0.89	14	1.67	6.26	0.47	2.35	2.96
CCn1c(-c2nonc2N)nc2c(C#CC(C)(C)O)nc(OCCNC)cc21	4.63	2.66	5.49	-0.74	3.76	5.14	8.89	0.49	3.15	3.57
ON=C1CCc2cc(-c3nc(C4CCNCC4)[nH]c3-c3ccncc3)ccc21	2.73	0.1	3.15	-0.7	10.1	19.7	63.6	1.74	4.29	3.95
Cc1ccc(Nc2ccnc(Nc3cccc(C(N)=O)c3)n2)cc1O	73.4	6.44	42.6	8.25	85.4	7.05	38.9	2.07	8.97	6.53
COc1cccc(-n2ncc3c(N/N=C/c4ccc(C)cc4)ncnc32)c1	11.8	4.27	6.65	1.92	4.66	5.12	10.9	0.91	4.23	4.74
Cc1ccc(NC(=O)CC2CC2)cc1-c1ccc(C(=O)NCC2CC2)cc1	8.68	0.07	6.1	1.19	-2.19	3.11	8.8	0.05	3.42	2.06
COc1cccc(-n2ncc3c(N/N=C/c4ccc(S(C)(=O)=O)cc4)ncnc32)c1	28.4	9.58	42.4	0.72	12.2	6.63	16.3	0.47	0.9	16.2
CCS(=O)(=O)c1ccc(OC)c(Nc2ncc(-c3cccc(OC)c3)o2)c1	34.5	2.15	5.4	1.61	14.6	4.31	8.64	1.39	6.14	4.46
CN(c1ccc(NC(=O)Nc2ccc(OC(F)(F)F)cc2)cc1)c1ccnc(Nc2cccc(S(N)(=O)=O)c2)n1	76.8	63.9	79	30.7	96.5	26	70.4	18.4	69.5	24.4
